Assay outcomes as filed in PubChem BioAssay.
S1P2 antag: blocks the human S1P2 receptor | cell-based S1P2 antagonist assay, inhibition at 5 uM | inhibition, % at 5 µM | 97,000 compounds, 0.21% hits | AID 736; in the data active = inhibition above about 45%;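 note: CRE beta-lactamase reporter cells expressing human S1P2 stimulated with S1P; 0% = agonist at EC80 alone and 100% = agonist plus reference antagonist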
GALR2 blocker: antagonists of human galanin receptor 2 (GALR2); O43603; GALR2-expressing cells, antagonist mode; inhibition, % at 4 µM; 140,000 compounds, 0.39% hits; in the data active = inhibition above about 27%;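 note: cells stimulated with galanin 1-16 at roughly its EC80; 0% = agonist challenge control and 100% = basal control without agonist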
LYP act: increases human PTPN22 phosphatase activity | Q9Y2R2 | recombinant LYP, DiFMUP fluorescence; 0 = plate median, 100 = signal doubled | activation, % at 2 µM | 96,000 compounds, 0.11% hits;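 active = activation at 2 µM above a set limit, the mean plus 5 SD, cut at about 37% in these data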
Target sequence (Q9Y2R2 whole entry, looked up): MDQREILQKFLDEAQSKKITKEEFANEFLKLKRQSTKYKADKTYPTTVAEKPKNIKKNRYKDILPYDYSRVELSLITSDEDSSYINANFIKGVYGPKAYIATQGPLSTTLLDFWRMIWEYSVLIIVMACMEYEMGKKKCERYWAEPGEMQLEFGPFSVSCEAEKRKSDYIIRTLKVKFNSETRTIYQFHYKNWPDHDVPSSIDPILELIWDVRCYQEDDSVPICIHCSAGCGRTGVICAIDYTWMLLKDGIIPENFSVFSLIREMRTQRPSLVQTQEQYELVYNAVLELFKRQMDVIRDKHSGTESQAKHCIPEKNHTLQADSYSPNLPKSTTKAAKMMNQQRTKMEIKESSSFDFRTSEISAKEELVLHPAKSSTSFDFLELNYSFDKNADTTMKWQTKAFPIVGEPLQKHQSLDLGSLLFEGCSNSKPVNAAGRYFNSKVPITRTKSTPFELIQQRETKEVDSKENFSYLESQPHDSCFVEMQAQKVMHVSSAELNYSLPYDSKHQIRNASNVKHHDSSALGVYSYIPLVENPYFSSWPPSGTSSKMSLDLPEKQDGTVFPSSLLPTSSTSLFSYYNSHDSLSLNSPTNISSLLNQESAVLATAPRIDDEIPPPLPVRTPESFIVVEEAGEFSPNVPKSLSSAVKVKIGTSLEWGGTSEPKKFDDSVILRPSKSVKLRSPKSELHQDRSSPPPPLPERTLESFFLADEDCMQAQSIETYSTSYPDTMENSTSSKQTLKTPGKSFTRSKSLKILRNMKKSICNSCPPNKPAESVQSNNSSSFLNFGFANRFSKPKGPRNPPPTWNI
GALR2 ag: activates the human galanin receptor 2; GALR2-expressing cells, agonist activation read-out; activation, % (test concentration not listed); 140,000 compounds, 0.48% hits; AID 803; in the data active = activation above about 5%, passing the limit was not always enough;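 note: 0% = vehicle buffer wells and 100% = reference agonist at full effect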
PTPN22 inh 2: inhibitors of human LYP (PTPN22) phosphatase. recombinant LYP catalytic domain, DiFMUP fluorescence. inhibition, % at 2 µM. 96,000 compounds, 0.21% hits. AID 640;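 active = inhibition at 2 µM at or above a set limit, the screen mean plus 3 SD, cut at about 24% in these data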;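 note: 0% = DMSO with enzyme and 100% = enzyme fully blocked by orthovanadate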
S1P2 agonist: activates the human S1P2 receptor; S1P2-expressing cell line, agonist reporter read-out; activation, % at 4.5 µM; 97,000 compounds, 0.46% hits; in the data active = activation above about 16%;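 note: 0% = vehicle low control and 100% = maximal reference agonist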
The depositor's hits bear a star; nt = no result given. The list is not random: actives were taken first. Their share in the collection is about 1.4%.

SMILES	S1P2 antag	GALR2 blocker	LYP act	GALR2 ag	PTPN22 inh 2	S1P2 agonist
CCCOc1ccc(C2C(C(=O)OC)=C(C)N=C3SCCC(=O)N32)cc1OCC (configuration not stated)	-41.2	-8.8	-6.2	1.0	5.3	25.3*
Cc1ccc(-c2nn(-c3ccccc3)cc2/C=N/NC(=O)c2ccc(Br)o2)cc1	100.5*	-10.0	5.2	-1.2	0.3	-8.1
CCn1cc(C(=O)Nc2cccc(NC(C)=O)c2)c2cc(OC)c(OC)cc2c1=O	-0.5	6.3	3.7	-1.3	-6.1	2.9
O=c1cc(-c2cccs2)oc2ccc(Cl)cc12	4.2	4.2	-4.1	-0.9	5.8	-2.4
CCCCc1ccc(NC(=O)COc2ccc(C(=O)Nc3ccccc3OC)cc2)cc1	nt	6.4	nt	-1.0	nt	nt
CCOc1ccc(N=C2NC(=O)S/C2=C\c2ccc(Cl)cc2)cc1	5.8	6.7	-21.7	-4.6	25.8*	-9.8
CCSc1ccc(-c2nn(-c3ccccc3)cc2/C=C(/C#N)C(=O)NC)cc1	nt	9.0	nt	26.0*	nt	nt
COC(=O)c1[nH]nc(C(=O)OC(C)(C)C)c1-c1ccccc1	nt	-3.0	nt	0.2	nt	nt
C=CCn1c(Cc2ccc(OC)cc2)nnc1SCc1nc2ccccc2c(=O)[nH]1	9.5	-0.8	2.8	-0.7	-5.4	-3.4
Clc1ccc2[nH]c3c(NCCCN4CCOCC4)ncnc3c2c1	-19.4	12.8	-1.7	-2.5	-0.6	4.0
O=C(Nc1nnc(COc2ccc(Cl)cc2)s1)c1ccc([N+](=O)[O-])cc1	7.3	4.9	-22.4	-1.7	24.5*	-5.6
Cc1nc2c(Br)cc(Br)cc2cc1O	-8.8	-0.9	0.9	-1.9	0.0	-18.7
COCCNC(=O)c1c(N)n(-c2ccccc2)c2nc3ccccc3nc12	-16.7	1.8	-12.6	4.9*	15.9	5.5
Cc1cc(-c2nnc(SCC(=O)NC3CCCC3)o2)no1	14.6	1.4	5.0	-0.8	-5.4	70.5*
C/C(=N/NC(=O)c1ccncc1)c1cc2ccc(O)cc2oc1=O	nt	-24.1	nt	7.5*	nt	nt
COc1ccc(C(=O)OCC(=O)c2ccc(C3CCCCC3)cc2)cc1	20.3	-5.7	-4.2	-0.1	7.8	-6.8
COC(=O)c1ccccc1NC(=O)N1c2ccccc2Sc2ccccc21	nt	-2.9	nt	0.0	nt	nt
O=C(CNC(=O)c1ccccc1Cl)N/N=C/C=C/c1ccccc1	nt	7.6	nt	-0.5	nt	nt
CCOC(=O)c1nn(-c2ccccc2)c(C#N)c1NC(=O)c1nn(CC)cc1Br	-22.1	0.9	0.1	-2.0	-0.8	23.5*
NC(=S)c1cc2ccc(O)cc2oc1=O	-52.2	-1.4	-3.5	14.0*	8.5	37.6*
CCC(C)NC(=O)c1ccc([N+](=O)[O-])c(Cl)c1 (configuration not stated)	nt	11.9	nt	-0.6	nt	nt
O=C1c2ccccc2C(=O)c2c1cccc2N1CCOCC1	-22.4	-14.0	-4.7	-0.5	7.8	22.1*
Cc1nnc(SCC(=O)N/N=C/c2cn(-c3ccccc3)nc2-c2ccccc2)n1-c1ccccc1	6.5	13.4	-22.1	-2.1	24.9*	-8.3
C=CCOC(=O)C1=C(C)NC(C)=C(C(=O)OCC=C)C1c1cn(-c2ccccc2)nc1-c1ccco1	nt	-1.4	nt	5.1*	nt	nt
CS(=O)(=O)c1ncc(Cl)c(C(=O)Nc2ccc(N3CCOCC3)cc2)n1	nt	28.8*	nt	-1.5	nt	nt
SMILES	S1P2 antag	GALR2 blocker	LYP act	GALR2 ag	PTPN22 inh 2	S1P2 agonist
Cc1ccc(-c2cc(C(F)(F)F)n3nc(C(=O)NCCCn4ccnc4)cc3n2)cc1C	-8.2	-17.8	3.4	-0.6	0.2	-2.0
O=C(Nc1cc(Cl)cc(Cl)c1)c1ccc(Cn2c(=O)[nH]c3ccsc3c2=O)cc1	nt	-1.8	nt	0.7	nt	nt
Nc1c(C(=O)NCCN2CCOCC2)c2nc3ccccc3nc2n1CCc1ccccc1F	-38.1	-19.2	5.2	5.3*	-4.6	45.3*
CCOC(=O)c1c(NC(=O)c2cccc(N3C(=O)CCC3=O)c2)sc(C)c1C	-10.3	3.1	-8.9	-2.2	8.5	16.1*
O=C(NCc1cccnc1)/C(=C/c1ccc(-c2ccc(Cl)cc2)o1)S(=O)(=O)c1ccccc1	54.3*	24.1	-4.7	0.6	8.3	-4.7
O=S1(=O)C=C(Sc2nnc(-c3ccccc3)o2)c2ccccc21	nt	87.7*	nt	-3.0	nt	nt
O=C(Nc1ccccc1C(=O)NCc1cccnc1)c1ccc(Cl)cc1Cl	nt	8.3	nt	-1.6	nt	nt
